We go through 39 molecules from PubChem BioAssay AID493175 (National Center for Advancing Translational Sciences (NCATS), 2011).

Records with an inconclusive call do not appear. Activity calls are given as the source filed them. The call rests on the fitted dose curve; in most records, active means well fitted curve in the direction sought with a large enough effect; inconclusive means small, poorly fitted or top-dose-only effect, or another doubt; inactive means no such curve, though single readings can be large or run the other way.

Sequence of Luciferin 4-monooxygenase (Photinus pyralis) (P08659 whole entry, looked up): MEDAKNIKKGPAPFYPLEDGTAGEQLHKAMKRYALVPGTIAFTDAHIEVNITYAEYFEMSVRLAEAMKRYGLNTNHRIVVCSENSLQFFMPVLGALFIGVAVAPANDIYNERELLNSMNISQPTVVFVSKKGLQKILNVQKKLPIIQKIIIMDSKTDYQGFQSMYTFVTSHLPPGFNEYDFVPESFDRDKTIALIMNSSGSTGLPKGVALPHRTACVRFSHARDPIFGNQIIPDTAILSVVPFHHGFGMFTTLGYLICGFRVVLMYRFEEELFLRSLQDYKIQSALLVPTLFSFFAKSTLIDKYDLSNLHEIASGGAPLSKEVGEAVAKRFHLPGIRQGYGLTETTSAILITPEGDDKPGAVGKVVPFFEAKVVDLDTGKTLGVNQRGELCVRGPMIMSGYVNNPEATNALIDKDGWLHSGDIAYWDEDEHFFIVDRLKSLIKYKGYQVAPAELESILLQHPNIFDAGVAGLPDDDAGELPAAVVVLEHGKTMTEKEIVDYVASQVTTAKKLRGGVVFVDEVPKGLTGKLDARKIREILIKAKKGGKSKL

This assay has as its target Luciferin 4-monooxygenase (Photinus pyralis) (UniProt P08659). The experiment in a line: miR-21 counterscreen using purified firefly luciferase. As to conditions: purified P. pyralis luciferase, luminescence; series mostly up to 57.5 µM. An excerpt:
MLPCN Grant: 1 R21 NS059478-01 Assay Provider: Qihong Huang, The Wistar Institute NCGC Assay Overview: MicroRNAs (miRNAs) are endogenously encoded small (~20-25 nucleotides), nonprotein-coding RNAs that are involved in post-transcriptional repression of target messenger RNAs (mRNAs) (Le and Hannon, 2004). Estimated to be involved in the regulation of 30% of all protein-coding mRNAs (Filipowicz et al., 2008), miRNAs play a significant role in many biological processes including cellular differentiation and tissue development (Ghildiyal and Zamore, 2009). […] Compounds active in the miR-21 FLuc assay were clustered using Leadscope and active chemical series were prioritized based on chemical properties, potential for medicinal chemistry optimization, and SAR. Within each chemical series, representative compounds were re-acquired to test for activity in a secondary assay based on the quality of their CRC, efficacy, and potency. This secondary assay to determine if compounds active in the miR-21 FLuc assay were just luciferase inhibitors. Compounds found active in both the miR-21 FLuc and purified FLuc assays are considered as false positives. Keywords: NIH Roadmap, MLPCN, MLSMR, qHTS, miR-21, firefly luciferase, FLuc, miRNA.
NCGC Assay Protocol Summary: Reagents: 50mM Tris acetate, pH 7.5; 10mM Mg acetate; 10uM D-luciferin (Sigma #L9504); 10uM ATP; 0.01% Tween-20; 0.05% BSA; 10nM P. pyralis luciferase (Sigma #L9506) Control compounds used were two known firefly luciferase inhibitors (compounds (2) and (5) in Auld et al., 2010), and DMSO. Assay Summary: Three microliters containing firefly luciferase substrates in buffer (final concentrations: 50mM Tris acetate, pH 7.5, 10mM Mg acetate, 0.01% Tween-20, 0.05% BSA, 10uM D-luciferin, and 10uM ATP) are dispensed into each well of a Greiner white, solid-bottom 1536-well format plate using a flying reagent dispenser (FRD). These assay plates were then treated with 23nL of compound or DMSO using a Kalypsys pin tool, which allows for delivery of a 6-point interplate titration of each compound to the assay plate (quantitative HTS), with a final compound concentrations ranging from approximately 60 µM to 7pM. One microliter of firefly luciferase in […] Tris-acetate buffer was then delivered by FRD to each well for a final enzyme concentration of 10nM. Luciferase activity was then measured using a ViewLux CCD imager (PerkinElmer), with an average exposure time of 2-30 seconds (2X binning, medium/high gain).
On the technique in general: A counterscreen serves to expose hits that act by an unwanted route or on another target.
As for `C/C(=N\NC(=O)c1ccncc1)c1ccc(NC(=O)c2ccc(Cl)cc2)cc1`, the outcome was inactive.

As for `COc1ccc(OCC(=O)Nc2ccc(-c3nc4cc(Cl)ccc4o3)cc2)cc1`, the molecule was classed as inactive.

With `O=C(CSc1nnc(-c2ccccn2)o1)Nc1cccc(Cl)c1`, the molecule was classed as inactive.

As for `CC(=O)c1cnc2nc(SCc3ccccc3)nn2c1C`, the molecule was classed as inactive.

Regarding `COc1ccccc1Nc1nn2c(=O)c3ccc(C(=O)NCCc4ccccc4)cc3nc2s1`, the molecule was called inactive.

With `NC(=O)c1ccccc1NC(=O)c1ccc(-c2ccc(Br)cc2)o1`, the molecule was called inactive.

For `COc1ccccc1NC(=O)CSc1nnc(-c2ccccn2)o1`, the molecule was classed as inactive.

For the molecule `COc1ccc(Nc2cc(C(=O)NCCCN3CCN(c4ccc(OC)cc4)CC3)c3ccccc3n2)cc1`, the molecule was called inactive.

In the case of `Nc1c(-c2nc(-c3cccs3)no2)nnn1-c1cccc(F)c1`, the outcome was inactive.

For the molecule `COc1cccc(C(=O)Nc2ccc3nc(N4CCN(c5ncccn5)CC4)cc(C)c3c2)c1OC`, the call was inactive.

Regarding `COc1cc(-c2nc3cnccn3c2Nc2ccc(C(C)C)cc2)ccc1O`, the molecule was classed as inactive.

As for `Cc1cccc(-n2nnc(-c3nc(-c4cccs4)no3)c2N)c1`, the molecule was called inactive.

Regarding `O=C(CSc1nnc(-c2cccnc2)o1)Nc1cccc(Cl)c1`, the call was inactive.

With `Cc1ccc(Nc2ncnc(N)n2)cc1C`, the molecule was called inactive.

Turning to `CCS(=O)(=O)c1ncc(Cl)c(C(=O)N2CCN(c3cccc(Cl)c3)CC2)n1`, the outcome was inactive.

In the case of `COCC(=O)Nc1c(C(=O)Nc2ccc3c(c2)OCCO3)oc2ccccc12`, the molecule was classed as inactive.

Consider `Cc1ccc(-n2nnc(-c3nc(-c4cccs4)no3)c2N)cc1C`, for which the outcome was inactive.

On to `O=C(c1ccc(Cl)cc1)n1nc(-c2ccccc2)nc1NCc1ccco1`, for which the molecule was called inactive.

Consider `Cc1cccc(-c2nsc(SCC(=O)Nc3ccc4c(c3)OCO4)n2)c1`, for which the molecule was classed as inactive.

Consider `CCc1ccc2oc(C(=O)Nc3nonc3CC)c(C)c2c1`, for which the molecule was called inactive.

For `CCc1nonc1NC(=O)c1oc2ccc(C)cc2c1C`, the molecule was called inactive.

In the case of `COc1ccc(-c2nnc(SCC(=O)Nc3cccc(F)c3)s2)cc1`, the molecule was called inactive.

In the case of `CC(C)C(=O)Nc1nc2c(s1)CC(C(C)(C)C)CC2` (centres undefined), the result was inactive.

For the molecule `CC(C)COc1ccc(C(=O)Nc2cc(-c3ccccc3)no2)cc1`, the molecule was called inactive.

Take `COc1ccc(NC(=O)CSc2nc(SC)ns2)c(OC)c1`: the result was inactive.

As for `COc1cccc(-n2nnc(-c3nc(-c4cccs4)no3)c2N)c1`, the outcome was inactive.

Regarding `CN(C(=O)CSc1nnc(-c2ccccc2F)o1)C1CCCCC1`, the molecule was classed as inactive.

As for `CCS(=O)(=O)c1ncc(Cl)c(C(=O)Nc2ccc(S(=O)(=O)N(C)c3ccccc3)cc2)n1`, the call was inactive.

Turning to `c1ccc(CSc2nnc3ccc(-c4cccs4)nn23)nc1`, the call was inactive.

As to `Cc1cc(Nc2cccc(C(F)(F)F)c2)nc2ccc(NC(=O)c3cccnc3)cc12`, the result was inactive.

As to `Cc1ccc(-n2nnc(-c3nsc(NC(=O)c4ccccc4)n3)c2C)cc1`, the molecule was classed as inactive.

For the molecule `COc1ccc(-c2nc(SCc3ccccc3)n(S(C)(=O)=O)n2)cc1`, the result was inactive.

On to `COc1ccccc1NC(=O)C/C(C)=N/NC(=O)c1ccccn1`, for which the call was inactive.

For `Cc1cc(C)cc(NC(=O)CSc2nnc(-c3ccccc3C)o2)c1`, the result was inactive.

Consider `Cc1ccc(-c2nsc(SCC(=O)Nc3ccc4c(c3)OCO4)n2)cc1`, for which the result was inactive.

For `Cc1cccc(-c2nnc(SCC(=O)Nc3ccc(C)c(C)c3)o2)c1`, the result was inactive.

As to `COc1ccc(-c2csc(NC(=O)COC(=O)c3ccc(Br)o3)n2)cc1`, the molecule was classed as inactive.

With `Fc1ccccc1CSc1nnc(-c2cnccn2)n1Cc1ccco1`, the call was inactive.

Take `N#Cc1cc2cc3c(cc2nc1SCC(=O)N1CCOCC1)OCO3`: the molecule was classed as inactive.
